Source: PubChem BioAssay AID504339 (National Center for Advancing Translational Sciences (NCATS), 2011)
In all, about 390,000 compounds went through this assay and about 17,000 (4.4%) were called active. Roughly 8% stayed inconclusive and do not appear here. What follows is part of a selection rich in actives, with near analogues and random picks from the rest. Unmarked numbers belong to inactive results. The call rests on the fitted dose curve; in most records, active means well fitted inhibition curve with a large enough effect; inconclusive means small, poorly fitted or top-dose-only effect; inactive means no such curve, though single readings can be large or run the other way.
Further: nearly all actives have a fitted effect of over 50% in size.
On the % scale 0 is the no-effect control and ±100 the full control effect; potency means the concentration at half of the fitted maximal effect.

What follows are compounds tested against Lysine-specific demethylase 4A (Homo sapiens) (UniProt O75164) (assay: qHTS Assay for Inhibitors of JMJD2A-Tudor Domain). Conditions: AlphaScreen JMJD2A-Tudor / H3K4me3 peptide binding; series mostly up to 114 µM; activity change, negative = inhibition: at the top concentration.
Sequence of Lysine-specific demethylase 4A (Homo sapiens) (O75164 whole entry, looked up, the tested form may be a part): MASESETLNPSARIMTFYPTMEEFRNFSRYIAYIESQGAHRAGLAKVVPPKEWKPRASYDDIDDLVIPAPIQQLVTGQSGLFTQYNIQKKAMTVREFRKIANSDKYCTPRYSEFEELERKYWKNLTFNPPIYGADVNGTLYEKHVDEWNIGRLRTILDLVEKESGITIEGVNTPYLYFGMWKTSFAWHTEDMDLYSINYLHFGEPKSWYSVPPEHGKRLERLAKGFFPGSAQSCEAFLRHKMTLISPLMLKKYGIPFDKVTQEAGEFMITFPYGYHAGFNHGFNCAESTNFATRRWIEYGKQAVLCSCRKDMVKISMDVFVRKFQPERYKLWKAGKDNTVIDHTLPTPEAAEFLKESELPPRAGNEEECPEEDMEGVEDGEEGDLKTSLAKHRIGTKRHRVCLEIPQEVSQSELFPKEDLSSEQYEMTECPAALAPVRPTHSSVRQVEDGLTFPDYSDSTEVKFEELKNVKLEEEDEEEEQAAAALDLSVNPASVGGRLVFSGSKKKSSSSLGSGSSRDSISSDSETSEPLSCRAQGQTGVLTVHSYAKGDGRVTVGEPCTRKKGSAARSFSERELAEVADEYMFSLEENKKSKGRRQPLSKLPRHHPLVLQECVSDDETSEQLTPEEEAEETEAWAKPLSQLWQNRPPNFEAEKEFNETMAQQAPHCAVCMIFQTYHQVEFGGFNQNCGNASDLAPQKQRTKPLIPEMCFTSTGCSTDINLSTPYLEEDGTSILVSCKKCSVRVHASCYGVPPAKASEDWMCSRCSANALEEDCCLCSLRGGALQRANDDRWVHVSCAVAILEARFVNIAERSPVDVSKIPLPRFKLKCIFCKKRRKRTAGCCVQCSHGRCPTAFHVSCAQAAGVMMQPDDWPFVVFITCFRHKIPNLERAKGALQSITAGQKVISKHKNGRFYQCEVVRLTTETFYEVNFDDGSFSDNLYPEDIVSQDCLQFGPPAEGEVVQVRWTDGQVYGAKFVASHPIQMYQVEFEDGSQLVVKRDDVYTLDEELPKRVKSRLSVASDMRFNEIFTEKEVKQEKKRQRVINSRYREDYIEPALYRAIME
For `CC(C)c1ccc(C(=O)NCCCc2ccccc2)cc1`, the “activity change, negative = inhibition” value was 14.9%.
`COc1ccc(-c2nc3ccccc3o2)cc1NC(=O)c1cc([N+](=O)[O-])ccc1N1CCOCC1` was tested, and the “activity change, negative = inhibition” value was -3.73%.
`O=C(Nc1ccc(-n2ccnc2P(=O)(O)c2ccccc2)cc1)c1ccccc1Br` was tested, and the Potency was 8.91 µM (active).
For `Cc1cc(-c2ccc(C)c(S(=O)(=O)N3c4ccccc4CC3C)c2)on1` (centres undefined), the “activity change, negative = inhibition” value was 11.7%.
In the case of `COc1ccc(-n2c(SCC(=O)Nc3ccc(Cl)c(C)c3)nc3n[nH]c(C)c3c2=N)cc1`, the “activity change, negative = inhibition” value is reported as -14%.
In the case of `CN1CCN(C2(CNC(=O)COc3ccc(C(C)(C)C)cc3)CCCCC2)CC1`, the “activity change, negative = inhibition” value is reported as -3.97%.
`CCn1c(SCC(=O)Nc2nc(C)cs2)nnc1C(C)NC(=O)c1ccccc1` (centres undefined) was tested, and the Potency was 79.4 µM (active).
For `COc1ccc(-c2nc(SCC(=O)N3CCOCC3)n[nH]2)cc1`, the “activity change, negative = inhibition” value was -4.35%.
`Cc1ccc(C)c(OCC(=O)Nc2sc3c(c2C#N)CCCC3)c1C` was tested, and the “activity change, negative = inhibition” value was -3.46%.
For `Cc1nnc(N/N=C/c2ccccn2)[nH]c1=O`, the Potency was 20 µM (active).
With `NC1=NC(c2cc(F)cc(F)c2)n2c(nc3ccccc32)N1` (centres undefined) the “activity change, negative = inhibition” value was -11.9%.
With `Cc1ccc(NC(=O)/C(=C\c2ccccc2)NC(=O)c2ccco2)cc1` the “activity change, negative = inhibition” value was -1.39%.
With `CCCCN1C(=O)/C(=C/C=C2/C=Cc3ccccc3N2CC)SC1=S` the “activity change, negative = inhibition” value was -28.7%.
With `Cc1ccc(-c2nc3cccc(C)n3c2Nc2ccc3c(c2)OCCO3)cc1` the Potency was 11.2 µM (active).
In the case of `CCOC(=O)c1cccc(NC(=O)c2ccc(F)cc2F)c1`, the “activity change, negative = inhibition” value is reported as -3.6%.
In the case of `O=C(NCc1ccccc1)c1cccc(NC(=O)N2CCSc3ncccc32)c1`, the “activity change, negative = inhibition” value is reported as 5.17%.
With `COc1ccc(CNC(=O)CCc2c(C)nn(-c3ccc(N4CCCC4)nn3)c2C)cc1` the “activity change, negative = inhibition” value was -10.7%.
For `CCCCN(CCCNC(=O)c1cc(Nc2ccccc2OC)nc2ccccc12)c1ccccc1`, the “activity change, negative = inhibition” value was -16%.
For `O=C(NC(=O)c1ccccc1)Nc1ccccc1O`, the “activity change, negative = inhibition” value was -5.35%.
With `Cc1ccc(Nc2nc(Cl)c(C=O)s2)cc1` the “activity change, negative = inhibition” value was 1.05%.
For `O=C(NC1CC(=O)N(c2ccc(F)cc2)C1)C1CCCCC1` (centres undefined), the “activity change, negative = inhibition” value was -5.84%.
In the case of `COc1ccc(-n2nnc(-c3nsc(NC(=O)c4ccc(C)c(C)c4)n3)c2C)cc1Cl`, the “activity change, negative = inhibition” value is reported as -11.7%.
`O=C(O)CCC(=O)N(Cc1ccccc1)Cc1ccccc1` was tested, and the “activity change, negative = inhibition” value was -17.7%.
In the case of `CC(=O)NC(Cc1ccccc1)C(=O)NC1CCN(c2ncccc2[N+](=O)[O-])CC1` (centres undefined), the “activity change, negative = inhibition” value is reported as -12.3%.
In the case of `COc1ccc(NC(=O)c2cnc(Nc3ccc(C)c(Cl)c3)c3ccccc23)cc1OC`, the “activity change, negative = inhibition” value is reported as 3.07%.
With `CN(CC(=O)NCCc1ccc(F)cc1)CC(=O)Nc1ccc(F)c(F)c1F` the “activity change, negative = inhibition” value was -4.83%.
In the case of `COc1ccc(N2CCN(C(=O)C3CCN(S(=O)(=O)c4ccc(C)cc4)CC3)CC2)cc1`, the Potency is reported as 39.8 µM (active).
For `CCOC(=O)C1CCC(CN(Cc2ccc(OC)cc2)S(=O)(=O)c2ccc(F)c(C(=O)Nc3cc(C)ccc3C)c2)CC1` (centres undefined), the “activity change, negative = inhibition” value was -18.3%.
In the case of `O=C(Nc1ccc(F)cc1F)N1CCCN(CCOc2ccccc2)CC1`, the “activity change, negative = inhibition” value is reported as -21.4%.
In the case of `Cc1ccccc1NC(=O)Cn1c(=O)n(CCCCC(=O)NCc2ccccc2Cl)c(=O)c2ccccc21`, the “activity change, negative = inhibition” value is reported as -7.85%.
`O=C1c2ccccc2C2=Nc3ccccc3SC(c3ccccc3F)C12` (centres undefined) was tested, and the Potency was 14.1 µM (active).
With `COc1ccc(CCNCc2c(C(=O)O)c(C)n(Cc3cccc(C)c3)c2C)cc1OC` the “activity change, negative = inhibition” value was -10.7%.
`CCn1c(SCC(=O)c2ccc(Cl)s2)nnc1-c1cccs1` was tested, and the “activity change, negative = inhibition” value was -16.4%.
With `O=C(Nc1ccc(N2CCCC2=O)cc1)c1cncc(Br)c1` the “activity change, negative = inhibition” value was 4.17%.
With `COc1ccc(N2CC(NS(=O)(=O)c3ccc4ccccc4c3)CC2=O)cc1` (centres undefined) the “activity change, negative = inhibition” value was -0.687%.
For `COc1ccc(N2CCN(C(=O)CSCc3nc(-c4ccccc4Cl)oc3C)CC2)cc1`, the Potency was 50.1 µM (active).
For `CS(=O)(=O)c1ccc2c(c1)SC1=NC(=O)/C(=C/c3ccco3)C(=N)N12`, the “activity change, negative = inhibition” value was -34%.
With `CC1(C)NC(=O)N(CCOc2cccc(Oc3ccccc3)c2)C1=O` the “activity change, negative = inhibition” value was -9.7%.
With `O=C(COc1ccc(/C=N/NS(=O)(=O)c2ccccc2)cc1)NCCc1ccccc1` the “activity change, negative = inhibition” value was -1.37%.
With `Cc1cc(/C=C2/NC(=O)NC2=O)c(C)n1-c1cccnc1` the “activity change, negative = inhibition” value was -19.2%.
`COCc1c(N)c(C)nc(Cl)c1C#N` was tested, and the Potency was 11.2 µM (active).
In the case of `O=C(Cn1c(-c2cccs2)cc2ccccc21)NCCc1ccc(Cl)cc1`, the “activity change, negative = inhibition” value is reported as -13.2%.
For `CC1(C)CC(N2CCN(C(c3ccccc3)c3ccccc3)CC2)=CC(=[N+]2CCCCC2)C1`, the Potency was 25.1 µM (active).
With `COc1ccc(C(=O)Nc2ccc(-n3nncc3-c3ccccc3)cc2)cc1OC` the “activity change, negative = inhibition” value was -34.3%.
For `CN(C)c1ccc(C(CNS(=O)(=O)c2cc(F)ccc2F)N2CCOCC2)cc1` (centres undefined), the “activity change, negative = inhibition” value was -27.5%.
In the case of `COc1ccc(C(=O)NCCCN2CCOCC2)cc1Br`, the “activity change, negative = inhibition” value is reported as -4.92%.
In the case of `CC(Sc1nnc2c(n1)C1CCC2(C)C1(C)C)C(=O)Nc1ccccc1` (centres undefined), the “activity change, negative = inhibition” value is reported as -11.3%.
`COc1cc(NS(=O)(=O)c2cccs2)cc(OC)c1` was tested, and the “activity change, negative = inhibition” value was -5.12%.
With `CN=C1S/C(=C\c2c(OC)cc(OC)cc2OC)C(=O)N1C` the “activity change, negative = inhibition” value was -4.79%.
In the case of `COc1ccc(-c2nn(CC(=O)Nc3ccccc3F)c3c2cnc2ccc(F)cc23)cc1`, the “activity change, negative = inhibition” value is reported as -7.67%.
In the case of `CCOc1ccc(NC(=O)c2c(NCc3cccc(OC)c3OC)sc3c2CCC3)cc1`, the “activity change, negative = inhibition” value is reported as -25.3%.
`COc1ccc(OC)c(-n2nnc(-c3nc(-c4cc(OC)c(OC)c(OC)c4)no3)c2C)c1` was tested, and the “activity change, negative = inhibition” value was -14%.
`CCCCN(C)CCCNC(=O)CN1N=C(c2ccc(OC)cc2)CCC1=O` was tested, and the “activity change, negative = inhibition” value was -2.24%.
In the case of `COc1ccc(N=C2C=CC(=O)O2)cc1`, the Potency is reported as 79.4 µM (active).
`Cc1ccc(-n2c(N)c(C(=O)N3CCOCC3)sc2=S)c(C)c1` was tested, and the Potency was 35.5 µM (active).
For `CCOc1cccc(/C=N/NC(=S)NCCN2CCOCC2)c1O`, the Potency was 56.2 µM (active).
With `COc1ccc(Cl)cc1NC(=O)CN(C)Cc1ccc(OC)c(OC)c1` the Potency was 1.26 µM (active).
For `O=C(N/N=C/c1ccc(Cl)cc1)c1nc2ccc([N+](=O)[O-])cc2c(=O)[nH]1`, the Potency was 28.2 µM (active).
`O=C(COC(=O)c1ccccc1)c1ccc2c(c1)OCCO2` was tested, and the “activity change, negative = inhibition” value was 2.03%.
In the case of `Cc1ccc(C(=O)Nc2c(C(=O)NC(C)(C)C)oc3ccccc23)cc1`, the “activity change, negative = inhibition” value is reported as 6.8%.
With `Cc1cn(C)c(CC(=O)NCc2ccc(Cl)cc2)c1C(=O)O` the “activity change, negative = inhibition” value was -24.7%.
With `O=C(NC(=O)c1ccccc1N1CCCCC1)Nc1ccc(Br)cc1` the “activity change, negative = inhibition” value was -15.4%.
In the case of `CC(C)(C)NC(=O)CSc1nc(-c2ccc(F)cc2)cc(C(F)(F)F)n1`, the “activity change, negative = inhibition” value is reported as 11.3%.
With `O=C(O)c1cccc(N=NN2CCCCCC2)c1` the “activity change, negative = inhibition” value was -9.09%.
